# In PubChem BioAssay (NCI):
# Compounds without any hit were thinned out: in the full panel of roughly 79,000, 15% have a hit. Unmarked numbers belong to inactive results. Active and inactive are the calls of the source. No stated cut-off is given here; in the data, active means growth inhibition above about 70%; inactive means the rest.
# Test: NCI Yeast Anticancer Drug Screen. Data for the wt2 strain (AID 169);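 further: 0% = growth of vehicle-treated yeast cultures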
# Details: S. cerevisiae wt2 strain growth inhibition, hits give high values
# Description: Growth inhibition of yeast strains with defined genetic alterations is measured as a screen for potential anti-cancer activity. Selected strains with alterations in DNA damage repair or cell cycle control were exposed to compounds and growth inhibition was measured relative to vehicle treated controls. The strain used in this assay is wt2
Compound,growth inhibition (at 1.2 µM),growth inhibition (at 3.7 µM),growth inhibition (at 11.0 µM),growth inhibition (at 33.0 µM),growth inhibition (at 100.0 µM)
On1cnc(=S)c2[nH]cnc21,2%,-6%,-11%,-4%,-19%
C=C(C)[C@@H]1CCc2c(O)c(O)c(=O)cc(C)c2C1,-69%,-31%,-27%,91% (active),97% (active)
CCOC(=O)C(NC(=O)CC)(N1CCN(c2cc3c(cc2F)c(=O)c(C(=O)O)cn3C2CC2)CC1)C(F)(F)F (stereo not given),-1%,-4%,-2%,10%,84% (active)
COc1cc(/C=C/c2sc3ccccc3[n+]2C)ccc1N(C)C,0%,-1%,-2%,62%,97% (active)
O=C(NC(=S)Nc1ccccn1)c1ccccc1,-32%,-32%,-38%,-27%,-20%
O=S(=O)(N/N=C/c1cccc(Cl)c1)c1ccccc1,-4%,-4%,0%,86% (active),99% (active)
O=C(/C=N/O)Nc1cc(Cl)c(Cl)cc1Cl,-56%,-58%,-38%,-1%,37%
CN=C(N)N/N=C(\C)c1ccc2oc3ccc(/C(C)=N/NC(N)=NC)cc3c2c1,-4%,2%,95% (active),98% (active),98% (active)
